From PubChem BioAssay AID777 (Sanford-Burnham Center for Chemical Genomics, 2007) come the findings set out here.

Screen size: about 96,000 compounds; about 19,000 (20%) were called active.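 The calls were made as follows: active = blocking of liver enzyme CYP2C9 beyond about 50% at 5 µM (limit read from the data); inactive = the rest.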 Only a sample is shown.

The inhibition is the relative decrease from the control value, in per cent.

Sequence of Cytochrome P450 2C9 (Homo sapiens) (P11712 whole entry, looked up): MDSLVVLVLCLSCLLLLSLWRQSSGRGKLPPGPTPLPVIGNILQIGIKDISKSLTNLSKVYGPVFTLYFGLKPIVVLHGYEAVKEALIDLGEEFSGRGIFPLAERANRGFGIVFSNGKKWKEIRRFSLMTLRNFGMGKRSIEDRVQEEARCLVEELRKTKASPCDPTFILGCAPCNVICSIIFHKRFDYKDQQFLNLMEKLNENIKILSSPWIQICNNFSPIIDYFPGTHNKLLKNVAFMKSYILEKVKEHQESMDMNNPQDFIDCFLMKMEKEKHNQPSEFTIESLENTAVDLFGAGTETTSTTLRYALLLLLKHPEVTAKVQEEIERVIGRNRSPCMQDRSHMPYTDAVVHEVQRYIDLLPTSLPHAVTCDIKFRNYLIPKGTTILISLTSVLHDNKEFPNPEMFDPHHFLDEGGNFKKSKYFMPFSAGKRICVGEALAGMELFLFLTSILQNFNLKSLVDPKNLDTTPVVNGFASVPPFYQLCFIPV

This test has as its target Cytochrome P450 2C9 (Homo sapiens) (UniProt P11712). The test can be described thus: blockers of cytochrome P450 2C9 activity – biochemical, luminescence, ADME assay, primary screen (AID 777). As to conditions: CYP2C9 Supersomes, luciferin-H conversion, at 5 µM, hits give high values.
As to `O=C1CCc2cc(S(=O)(=O)N3CCC(C(=O)NCc4ccccc4Cl)CC3)ccc2N1`, the inhibition was 24.7% (inactive).
The figure for `Cc1ccc(/C=N\n2c(-c3ccccc3)n[nH]c2=S)s1` is 13.6% (inactive); for `Cc1nnc(SCCCn2c(N3CCCCC3)nc3c2c(=O)[nH]c(=O)n3C)s1` it is 59.5% (active).
Next, `Oc1ccc(CNc2ccccc2O)cc1`: 22.4% (inactive); `O=[N+]([O-])c1cccc(-c2nnc3c4ccccc4c4ccccc4n23)c1`: 11.9% (inactive).
Next, `Cc1nn(Cc2ccccc2)c(Cl)c1C(=O)OC1CCOC1=O` (configuration not stated): 5.7% (inactive).
As to `Cc1ccnc(-n2sc3ccccc3c2=O)n1`, the inhibition is 30.1% (inactive).
The figure for `Cc1ccc2c(c1)-c1c(ssc1=S)C(C)(C)N2C(=O)CN1C(=O)c2ccccc2C1=O` is 80.6% (active); for `Cc1cc(C)nc(N2CCN(c3ncnc4c3oc3ccccc34)CC2)n1` it is -20.3% (inactive); for `COc1ccc(/C=N/Nc2nc3ccccc3c(=O)[nH]2)cc1` it is 9.9% (inactive).
Next, `N#CCCN1CCN(S(=O)(=O)c2ccc(S(=O)(=O)NC3CC3)cc2)CC1`: 9.6% (inactive).
Next, `COc1cccc(C(=O)c2cc3ccc(O)cc3oc2=O)c1`: 92.8% (active); `O=C(O)CCC(=O)N(Cc1ccco1)c1nc(-c2ccccc2)cs1`: 5.2% (inactive).
Consider `Cc1ccc(-c2nn(-c3ccccc3)cc2CN(Cc2ccccc2)C(=O)CCC(=O)O)o1`, for which the inhibition is 65.1% (active).
The figure for `Cn1c(=O)c2c(nc(N3CCCCCC3)n2CC(=O)c2ccc(Br)cc2)n(C)c1=O` is 15.6% (inactive); for `CC(=O)c1sc2nc(SCC(=O)N3CCCCC3)[nH]c(=O)c2c1C` it is 95.6% (active); for `Cc1cc(C(F)(F)F)c(C#N)c(SCC(=O)NC2CC2)n1` it is 17.2% (inactive).
Next, `O=C(NCc1ccccn1)c1cc2ccccc2oc1=O`: -26% (inactive); `S=C1NC(c2ccccc2)=NCN1c1ccc(Br)cc1`: 19.4% (inactive); `Cc1cc(Cl)c(S(=O)(=O)Nc2ccc3c(c2)OCCO3)cc1OCC(N)=O`: 19.9% (inactive).
For the compound `COc1ccc(N2CCN(C3CC(=O)N(c4ccc5c(c4)OCCO5)C3=O)CC2)cc1` (configuration not stated), the inhibition is -1% (inactive).
The figure for `CCCOC(=O)c1[nH]c2c(c1C)C(=O)CC(c1cc(OC)c(OC)c(OC)c1)C2` (configuration not stated) is 66.2% (active).
As to `Cc1cccc(NC(=O)CSc2nnc(-c3ccco3)o2)c1`, the inhibition is 29.1% (inactive).
In the case of `CC(CN1CCOCC1)c1ccccc1` (configuration not stated), the inhibition was 2.7% (inactive).
Regarding `CC(=O)Oc1cccc(N2C(=O)C3CC=C(Cl)CC3C2=O)c1` (configuration not stated), the inhibition was 3.2% (inactive).
The figure for `CCOC(=O)C1=C(C)N=c2s/c(=C\C(=O)OC)c(=O)n2C1c1ccc(OC)cc1` (configuration not stated) is 6.6% (inactive); for `COc1ccc(-n2nnc3c(=O)n(CC(=O)N4CCC(Cc5ccccc5)CC4)cnc32)cc1` it is 17.9% (inactive).
The figure for `C=CCn1c(SCC(=O)/C(C#N)=C(\C)N)nc2sc(C)c(C)c2c1=O` is 38.5% (inactive); for `CCN1CCN(C(=O)c2ccccc2N(C)S(=O)(=O)c2ccc(C)cc2)CC1` it is -1.6% (inactive); for `COC(=O)c1ccc(NC(=O)CSc2nnc(-c3ccncc3)n2C)cc1` it is 57.2% (active).
The figure for `CCCOc1ccc(N2C(=O)CC(N(CCc3ccc(S(N)(=O)=O)cc3)C(C)=O)C2=O)cc1` (configuration not stated) is -11.4% (inactive); for `COc1ccc(NC(=O)COC(=O)Cn2c(C)nc3ccccc32)cc1OC` it is -9.8% (inactive); for `Cc1ccc(CNC(=O)c2ccccc2CCc2ccccc2)cc1` it is 29.1% (inactive).
Consider `CCN(Cc1ccccc1)C(=O)CSc1nc(C)cc2c1C(=O)OC2`, for which the inhibition is -130% (inactive).
Next, `C=CCn1c(-c2ccc3[nH]c(C)c(C)c3c2)n[nH]c1=S`: 31.1% (inactive); `CCOc1ccc(CN2CCCN(C)CC2)cc1`: -7.8% (inactive).
The figure for `Cc1nc2nc3c(cn2n1)C(=O)CC(c1ccccc1)C3` (configuration not stated) is 65.6% (active); for `Cc1ccc(NC(=S)NC2CCCC2)cc1` it is 29.5% (inactive).
The figure for `COc1ccc(S(=O)(=O)NC2(C(F)(F)F)N=C3SCCN3C2=O)cc1` (configuration not stated) is -5.2% (inactive); for `CCOC(=O)N1CCN(C(=O)c2n[nH]c(=O)c3ccccc23)CC1` it is -4.2% (inactive); for `Cc1ccc(NC(=O)CCNS(=O)(=O)c2ccc3c(c2)oc(=O)n3C)cc1C` it is -21.7% (inactive).
On to `N#Cc1ccc(C(c2nnnn2CCc2ccccc2)N2CCCCCC2)cc1` (configuration not stated), for which the inhibition is 8.8% (inactive).
The figure for `O=C(Oc1ccccc1)c1ccc2nccnc2c1` is 17% (inactive); for `NC(=O)c1ccsc1NC(=O)c1ccco1` it is 61.4% (active); for `CSc1nc2nc3c(c(=O)n2[nH]1)CCC3` it is -13.2% (inactive).
The figure for `CN1CCN(S(=O)(=O)c2ccc(NC(=O)c3ccco3)cc2)CC1` is -13.5% (inactive).
With `Cc1ccc2oc(=O)c3cnn(CC(=O)N4CCCCCC4)c3c2c1`, the inhibition is 4.4% (inactive).
As to `CC(=O)NS(=O)(=O)c1ccc(NC(=O)/C=C/c2ccccc2Cl)cc1`, the inhibition is 12.7% (inactive).
As for `COc1ccccc1C1C2=C(COC2=O)Nc2cc3c(cc21)OCO3` (configuration not stated), the inhibition was 28.2% (inactive).
Regarding `CC(C)(C)Cc1nnc(NC(=O)c2cc(-c3ccccc3)nc3ccccc23)s1`, the inhibition is 11.3% (inactive).
Next, `O=C(Nc1ccccc1N1CCN(c2ccccc2)CC1)c1cccc(F)c1`: 81.1% (active).
Take `COC(=O)c1ccc(C2NC(=O)NC(C)=C2C(=O)N(C)C)cc1` (configuration not stated): the inhibition was -16.8% (inactive).
The figure for `COC(=O)c1ccc(COC(=O)c2c(C)nn(Cc3ccccc3Cl)c2Cl)o1` is 83.3% (active); for `CCC(=O)Nc1cccc(NC(=O)c2cccnc2)c1` it is 6.5% (inactive).
Next, `O=[N+]([O-])c1ccccc1NCc1ccc(Cl)cc1`: 18% (inactive); `O=C(c1cc(-c2ccc(O)cc2)on1)N1CCCc2ccccc21`: 55.3% (active).
Next, `COc1ccc(-c2noc(-c3cccc(OC)c3OC)n2)cc1OC`: -101% (inactive); `O=c1c2[nH]c3ccc(Cl)cc3c2ncn1Cc1ccccn1`: 17.6% (inactive); `Nc1nnc(SCCN2C(=O)c3ccccc3S2(=O)=O)s1`: -0.2% (inactive).
Consider `Cc1ncn(C23CC4CC(CC(O)(C4)C2)C3)n1`, for which the inhibition was 10.7% (inactive).
The figure for `CCC1CCCCN1C(=O)Nc1cccc(NC(=O)N2CCCCC2CC)c1` (configuration not stated) is -13.6% (inactive); for `O=C(C1CCN(S(=O)(=O)Cc2ccccc2)CC1)N1CCCc2ccccc21` it is 51.8% (active); for `Cc1nnc(SCC(=O)Nc2ncc3c(n2)CC(C)(C)CC3=O)s1` it is 22.5% (inactive).
Next, `CN(C)/C=C(/C(=O)c1ccc(Cl)cc1)S(=O)(=O)c1ccccc1`: -9.5% (inactive); `Cc1ccc(C)c(NC(=O)C2CC(=O)N(C(C)C)C2)c1` (configuration not stated): -14.4% (inactive); `CCOc1ccc(N=C2SC(C(=O)O)CC(=O)N2C)cc1` (configuration not stated): -4.3% (inactive).
`COc1cc(C2C3C(=O)N(c4ccccc4)C(=O)C3ON2c2ccccc2)ccc1O` (configuration not stated): the inhibition was 69.1% (active).
Regarding `O=C(NC12CC3CC(CC(C3)C1)C2)N1CCCC(CO)C1` (configuration not stated), the inhibition is 12.4% (inactive).
Next, `O=C(CCCC(=O)N(CC(=O)NC1CCCC1)Cc1ccccc1Cl)Nc1ccccn1`: 77.3% (active).
Consider `COc1cccc(-n2cc3c(c2-c2ccccc2)c(=O)n(C)c(=O)n3C)c1`, for which the inhibition was 64.6% (active).
Next, `Cc1ccc(-c2c3c(=O)n(C)c(=O)n(C)c3cn2-n2cnnc2)cc1`: -7.5% (inactive).
The figure for `COc1ccc(C2CC(c3ccccc3)Nc3ncnn32)cc1` (configuration not stated) is 23.9% (inactive); for `COCc1cc(C)nc2sc(C(=O)NC3CCCCC3)c(N)c12` it is 4.7% (inactive).
Next, `Cc1cccc(C(=O)Nc2ccccc2-c2nnn(CC(=O)Nc3ccc4c(c3)OCCO4)n2)c1`: 4.2% (inactive).
`Cc1nc2ccccc2c(-c2ccccc2)c1C(=O)c1ccccc1`: the inhibition is 19.7% (inactive).
Next, `CSc1ccc(Cl)c(C(=O)OCC(=O)N2CC(C)OC(C)C2)c1` (configuration not stated): -24.7% (inactive).
The figure for `CCOc1ccc(N(CC(=O)OC)S(=O)(=O)c2c(C)noc2C)cc1` is 24.4% (inactive); for `CN1CCN(C(=O)C2C3C=CC(C3)C2C(=O)O)CC1` (configuration not stated) it is -9.2% (inactive); for `CCOc1ccc(C(CCc2ccccc2)NC(=O)c2ccc(OC)c(OC)c2)cc1OCC` (configuration not stated) it is 76.1% (active).
Regarding `COc1ccc(Nc2cc(=O)oc3ccccc23)cc1`, the inhibition is -27.6% (inactive).
Next, `COc1ccccc1NC(=O)/C=C/C(N)=O`: -19.3% (inactive).
The figure for `COc1ccc(OCC(=O)N2CCOCC2)cc1` is 17.3% (inactive); for `CS(=O)(=O)N(C(=O)NC(=O)NC1CCS(=O)(=O)C1)C1CCCCC1` (configuration not stated) it is 9.2% (inactive); for `CS(=O)(=O)N(CC(O)Cn1c2ccccc2c2ccccc21)c1cccc2ccccc12` (configuration not stated) it is 99.6% (active).
`COC(=O)Nc1ncc(CN2C(=O)c3ccccc3C2=O)s1`: the inhibition was -12% (inactive).
Turning to `Cn1cc(CCC(=O)NCc2ccc3c(c2)OCO3)c2ccccc21`, the inhibition was -124% (inactive).
Regarding `COc1ccc(-c2cn(-c3ccc(C)cc3)c(=O)n2CC(=O)Nc2ccc(OC)c(OC)c2)cc1`, the inhibition was 80.5% (active).
On to `O=C1CC(NNc2ccccc2)C(=O)N1c1cccc(Cl)c1` (configuration not stated), for which the inhibition is 0.1% (inactive).
The figure for `O=C(Nc1ccc(Cl)cn1)c1cnn2cccnc12` is 11.4% (inactive); for `O=c1cc(CO)oc(CN2CCC(Cc3ccccc3)CC2)c1O` it is 4.2% (inactive).
The figure for `O=C(c1cccc(S(=O)(=O)N2CCOCC2)c1)N1CCOCC1` is -6.1% (inactive); for `CC(C)(C)NC(=O)C(c1ccco1)N(Cc1ccc2c(c1)OCO2)C(=O)Cn1nnc2ccccc21` (configuration not stated) it is 16.8% (inactive).
Next, `CCOc1ccccc1C1C(C(=O)OC)=CN(C)C=C1C(=O)OC`: 39.1% (inactive).
On to `CN1C(=O)CC(N2CCN(c3ccccn3)CC2)C1=O` (configuration not stated), for which the inhibition was 7.7% (inactive).
The figure for `COc1ccc(C(=O)c2oc3ccc(Br)cc3c2NC(C)=O)cc1` is 1.7% (inactive).
The figure for `O=C(CC(NS(=O)(=O)c1ccc(Cl)cc1)c1ccco1)NC1CCCC1` (configuration not stated) is 18.5% (inactive); for `CC(=O)c1ccc(Cc2ncc(C(F)(F)F)cc2Cl)s1` it is -2.6% (inactive).
